Each structure is given as a SMILES string. The panel holds about 83,000 compounds, 20% with a hit somewhere; the sample as a whole holds those more often.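 48-hour exposure, single concentration, 96-well plates; percent growth endpoint where 0 means no net growth. Active: below 10.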 The source made the active and inactive calls.

This assay relates to M14 melanoma. The assay is described as follows: NCI-60 one-dose screen, 48 h (100 = growth as untreated, 0 = no growth, -100 = all killed). The conditions noted are these: 10 µM unless noted.
Regarding `Cc1nc2cncc(C#Cc3cncc(C(=O)Nc4ccc(CN5CCN(C)CC5)c(C(F)(F)F)c4)c3)c2nc1C`, the growth was -24.8% (active).

In the case of `CCN(CC)CCC(CNc1c2ccc(Cl)cc2nc2ccc(OC)cc12)c1ccccc1` (centres undefined), the growth was -87.9% (active). `Cc1csc(NC(c2ccc(Br)cc2)c2c(C)nc3ccccn23)n1` (centres undefined): the growth is 90.6% (inactive). As for `O=C(NCCCNc1nccc(-n2ccc3cccnc32)n1)c1c(F)cccc1F`, the growth is 102% (inactive). Next, `COc1ccc(/C=C\c2cc(OC)c(OC)c(OC)c2)cc1OC(=O)c1cccc(Cn2cc(CCOC(=O)c3cccc(Cn4nnc5c4C(=O)c4ccccc4C5=O)c3)nn2)c1`: -0.552% (active); `O=C(Nc1ccc(NCCN2CCOCC2)nc1)c1ccc([N+](=O)[O-])cc1`: 105% (inactive); `CCOC(=O)C1C(=O)C=C(c2ccc(OC)cc2)CC1c1sc(N(C)Cc2ccccc2)nc1Cl` (centres undefined): 87.6% (inactive). As to `NC(=S)N/N=C(/CCN1CCCC1)CC(C1=C(O)C2=CCCCC2OC1=O)c1ccccc1` (centres undefined), the growth is 79% (inactive).

Consider `O=C(NNC(=O)N1c2ccccc2C=Cc2ccccc21)c1ccccc1`, for which the growth is 110% (inactive).

Consider `Cc1ccc(S(=O)(=O)n2cc(C(=O)C(=O)Nc3ccncc3)c3ccccc32)cc1`, for which the growth is 18.1% (inactive). In the case of `COc1ccc(C2=C(c3cc(OC)c(OC)c(OC)c3)C(=O)CC2)cc1`, the growth is 2.99% (active). For `Cn1ccc(Nc2nccc(Oc3ccc(C(=O)Nc4cccc(F)c4)c(Cl)c3)n2)c1` the value was 96.9% (inactive). For `CCOc1cc2c(Cl)ncnc2c(OCC)c1OCC` the value was 73.7% (inactive); for `NC(N)=Nc1nc2ccccc2o1`, 80% (inactive). For `CC(C)CC1NC(C)(C)CO1` (centres undefined) the value was 110% (inactive); for `COc1cc(/C=N\NC(=O)CN2CCN(c3cc4c(cc3F)c(=O)c(C(=O)N/N=C/c3cc(OC)c(OC)c(OC)c3)cn4C3CC3)CC2)cc(OC)c1OC`, 18.2% (inactive); for `COc1ccc(-c2nc3sc(-c4cc(OC)c(OC)c(OC)c4)nn3c2/C=C2/C(=O)Nc3ccc(F)cc32)cc1`, -53.4% (active). On to `Nc1cccc(-c2nc3sccn3c2-c2ccnc(NCCNS(=O)(=O)c3ccc(C(F)(F)F)cc3)n2)c1`, for which the growth was 53.6% (inactive). On to `COc1ccc(-c2ccc(-c3ccc(C(=N)N)s3)s2)cc1Cl`, for which the growth was 97.2% (inactive).

On to `NC(=O)c1c(NC(=S)Nc2ccc(OC(F)(F)F)cc2)sc2c1CCC1(C2)OCCO1`, for which the growth is 97.2% (inactive).

Regarding `COc1ccc2[nH]c(C(=O)OCc3ccc4c(Cl)cc(Cl)c(O)c4n3)cc2c1`, the growth was -78.2% (active). For `CCO/C=N/C1=C(C#N)C(c2ccc(Cl)cc2)c2c(c3ccccc3n(C)c2=O)O1` (centres undefined) the value was 57.2% (inactive). Take `COc1ccc(S(=O)(=O)Nc2cc(/C=C\c3cc(OC)c(OC)c(OC)c3)cc(OC)c2OC)cc1`: the growth was 15.9% (inactive).

Consider `CCCCNC(=O)Oc1ccc(/C(=C(\C)c2ccccc2)c2ccc(OCCN(CC)CC)cc2)cc1`, for which the growth was 6.41% (active). For `COc1ccc(S(=O)(=O)n2cc(C(=O)C(=O)Nc3ccncc3)c3ccccc32)cc1F` the value was 93.2% (inactive); for `CC(C)(C)n1cc(-c2ccnc(NCCCNS(=O)(=O)c3ccc(Br)cc3)c2)c(-c2cccc(O)c2)n1`, 5.23% (active); for `O=Nc1c(-c2cccc([N+](=O)[O-])c2)nc2ncccn12`, 76.9% (inactive).

Consider `O=C1/C(=C/c2ccc([N+](=O)[O-])cc2)CN(C(=O)CCN2CCC(=NO)CC2)C/C1=C\c1ccc([N+](=O)[O-])cc1`, for which the growth was -33.4% (active). Next, `CCOC(=O)C1=C(C)NC(C)=C(C(=O)OCC)C1(C)C`: 109% (inactive); `CCCCN(CCCC)C(=N)c1ccnc2ccccc12`: 110% (inactive); `C1=Cc2ccccc2N(c2nnc(-c3ccccc3)o2)c2ccccc21`: 100% (inactive).

For `CCCCCCCCCCCCCCCCCCNC(=O)[C@H]1CSC(c2ccc(OC)cc2O)N1` (some centres undefined), the growth was 65.3% (inactive). Next, `COc1ccc(C(=O)c2cc(OC)c3c(c2)OCO3)cc1O`: 14.2% (inactive).

Consider `COc1ccc(-c2cc(-c3ccccc3)nc(SCCCC(=O)NO)n2)cc1OC`, for which the growth is -4.14% (active). Next, `CCOC(=O)C1CCNC(=O)C1=O` (centres undefined): 108% (inactive). Turning to `COc1ccc(Nc2[nH]n3c(=O)cc(-c4ccccc4)nc3c2C(=O)Nc2ccc(C)cc2)c(OC)c1`, the growth was 95.6% (inactive).

`COc1ccc(-c2cn(-c3cccc(C(=O)/C=C/c4cc(OC)c(OC)c(OC)c4)c3)c(=O)[nH]2)cc1OC`: the growth was 80.1% (inactive).

In the case of `Cc1ccc(S(=O)(=O)NC(=O)n2cc(-c3ccncc3)c(-c3ccc(Cl)c(O)c3)n2)cc1`, the growth is 51.2% (inactive). For `COC(=O)C1CCCN1C(=O)[C@@H]1CCCN1C(=O)[C@H](Cc1c[nH]c2ccccc12)NC(=S)Nc1cc(C(F)(F)F)cc(C(F)(F)F)c1` (some centres undefined) the value was 60.9% (inactive).

The record behind these values is PubChem BioAssay (NCI).
